Assay outcomes as filed in PubChem BioAssay.
TDP1 inh = TDP1 (human) enzyme inhibition. Q9NUW8. recombinant TDP1, AlphaScreen DNA substrate cleavage. Potency, µM (top dose mostly 130 µM), hits mostly inhibitors. 350,000 compounds, 0.28% hits. AID 485290; further: nearly all actives have a fitted effect of over 40% in size
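Recombinant human Tdp1 (E. coli-expressed, 1 nM final) preincubated with compounds 15 min at room temperature, then 5'-biotin/3'-phosphotyrosine-FITC DNA substrate (15 nM final) added for 5 min. AlphaScreen beads (10 ug/ml final) added 10 min; cleavage lowers signal.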
DT40 TDP1 CPT = DT40-hTDP1 cell growth loss with CPT; Potency, µM (highest dose often 46.2 µM), usual class: inhibitors; chicken DT40 Tdp1-/-;hTDP1 cells + 20 nM CPT, ATP luminescence, 48 h; 420,000 compounds, 12% hits; further: nearly all actives have a fitted effect of over 55% in size
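Cell growth measured by CellTiter-Glo luminescence after a minimum 48 h, 37 C compound exposure with 20 nM CPT in Tdp1-knockout DT40 cells stably expressing hTDP1, seeded 400/well; qHTS titration format.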
DT40 TDP1 no CPT = qHTS for Inhibitors of human tyrosyl-DNA phosphodiesterase 1 (TDP1): qHTS in cells in absence of CPT; Potency, µM (top dose mostly 46.2 µM), actives largely listed as inhibitors; DT40 Tdp1-/- hTDP1 cells, no CPT, ATP luminescence, 48 h; 420,000 compounds, 15% hits; further: nearly all actives have a fitted effect of over 55% in size
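No-CPT arm: Tdp1-/-;hTDP1 DT40 cells (400/well) plus compounds, incubated ≥48 hr at 37 °C. Readout CellTiter-Glo luminescence.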
RORgamma inh = ROR gamma (mouse) transcription inhibition; P51450; Drosophila S2 Gal4-RORgamma UAS-luciferase reporter, 20 h; Potency, µM (series often up to 53.6 µM), hits mostly inhibitors; 310,000 compounds, 5.4% hits; AID 2551; further: nearly all actives have a fitted effect of over 60% in size
Target sequence (P51450 whole entry, looked up, the tested form may be a part): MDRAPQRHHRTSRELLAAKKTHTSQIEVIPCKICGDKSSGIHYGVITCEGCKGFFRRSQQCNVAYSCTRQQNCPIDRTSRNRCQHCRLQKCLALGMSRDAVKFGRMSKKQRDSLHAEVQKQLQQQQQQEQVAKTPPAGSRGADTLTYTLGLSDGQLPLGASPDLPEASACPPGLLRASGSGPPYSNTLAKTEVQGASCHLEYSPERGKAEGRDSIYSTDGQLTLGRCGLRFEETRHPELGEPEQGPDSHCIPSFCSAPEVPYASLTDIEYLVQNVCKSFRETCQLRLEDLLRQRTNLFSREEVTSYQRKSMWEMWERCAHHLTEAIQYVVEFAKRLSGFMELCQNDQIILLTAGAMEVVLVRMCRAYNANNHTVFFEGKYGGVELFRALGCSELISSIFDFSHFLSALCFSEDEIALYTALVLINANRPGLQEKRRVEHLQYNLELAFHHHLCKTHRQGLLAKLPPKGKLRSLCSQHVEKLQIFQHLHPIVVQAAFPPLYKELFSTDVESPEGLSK
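Drosophila S2 cells stably expressing Gal4-DBD/mouse RORγ fusion under metallothionein promoter plus UAS-luciferase; compound 1 h, then 700 uM CuSO4 induction for 20 h at ambient temperature; inhibition read as reduced luminescence.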
Gal4-VP16 FLuc = Gal4-VP16 reporter inhibition counter-screen | Drosophila S2 Gal4-VP16 UAS-luciferase, luminescence, 20 h | Potency, µM (top dose mostly 53.6 µM), most hits filed as inhibitors | 310,000 compounds, 3.5% hits;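 further: Gal4-VP16 expression switched on by copper sulfate through the metallothionein promoter; nearly all actives have a fitted effect of over 50% in size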
Each line names hits and unclear results; the compound was inactive in the other large screens. Sampled rows, rich in hits. Any-hit rate of the full collection: about 19%. The call rests on the fitted dose curve; in most records, active means well fitted curve in the direction sought with a large enough effect; inconclusive means small, poorly fitted or top-dose-only effect, or another doubt; inactive means no such curve, though single readings can be large; an effect the other way counts as inactive or inconclusive.

Cc1cccc(C(=O)NNC(=S)NC(=O)c2ccccc2)c1	DT40 TDP1 CPT 18µM, DT40 TDP1 no CPT 21µM (no result: TDP1 inh, RORgamma inh, Gal4-VP16 FLuc)
CCCCCC(=O)NC(=S)Nc1ccc2oc(=O)ccc2c1	RORgamma inh 11µM, Gal4-VP16 FLuc inconclusive
O=C(c1ccc(CSc2nc3ccncc3n2Cc2cccc(F)c2)cc1)N1CCCCCC1	DT40 TDP1 CPT inconclusive, DT40 TDP1 no CPT 16µM (no result: RORgamma inh, Gal4-VP16 FLuc)
COC(=O)c1ccccc1NC(=O)Cn1nc(C(F)(F)F)c2c1CCCC2	DT40 TDP1 CPT 23µM, DT40 TDP1 no CPT 7.3µM (no result: RORgamma inh, Gal4-VP16 FLuc)
COc1ccc(S(=O)(=O)N2CCSC2c2ccc(OC)c(OC)c2)cc1 (stereo not given)	DT40 TDP1 CPT inconclusive, DT40 TDP1 no CPT 16µM (no result: TDP1 inh)
CCOC(=O)c1c(CS(=O)(=O)c2ccccc2)n(C)c2cc(Br)c(O)cc12	DT40 TDP1 CPT inconclusive, DT40 TDP1 no CPT inconclusive, RORgamma inh inconclusive
COc1cccc(OC)c1C(=O)NCCc1ccccc1	none (no result: TDP1 inh, RORgamma inh, Gal4-VP16 FLuc)
Cc1cccc(OCC(=O)N(Cc2ccccc2)c2ccccn2)c1	DT40 TDP1 CPT inconclusive, DT40 TDP1 no CPT inconclusive (no result: RORgamma inh, Gal4-VP16 FLuc)
COc1cc(NC(=O)c2cc3cc4cc(OC)ccc4nc3o2)cc(OC)c1	DT40 TDP1 no CPT inconclusive (no result: RORgamma inh, Gal4-VP16 FLuc)
COC(=O)c1ccc(OCC2c3cc(OC)c(OC)cc3CCN2C(=O)Cc2ccccc2)cc1 (stereo not given)	DT40 TDP1 CPT inconclusive, DT40 TDP1 no CPT 16µM (no result: RORgamma inh, Gal4-VP16 FLuc)
CNC(=O)CSc1nnc(-c2cnccn2)n1C	none
COc1ccccc1C(=O)Nc1ccc(OCC(=O)N2CCCCC2C)cc1 (stereo not given)	none (no result: RORgamma inh, Gal4-VP16 FLuc)
COc1cccc(CN2CC(C(=O)N3CCN(c4ccc(Cl)cc4)CC3)CCC2=O)c1 (stereo not given)	DT40 TDP1 CPT 23µM, DT40 TDP1 no CPT 21µM
COc1ccc(COc2ccsc2C(=O)Nc2ccc(Cl)c(Cl)c2)cc1	DT40 TDP1 CPT inconclusive
CCCOc1ccc(/C=C2/C(=O)ON=C2C)cc1Cl	DT40 TDP1 CPT 18µM, DT40 TDP1 no CPT inconclusive (no result: TDP1 inh)
CCn1c2ccccc2c2cc(CN3CCN(Cc4ccc(Br)cc4)CC3)ccc21	DT40 TDP1 CPT 18µM, DT40 TDP1 no CPT 15µM (no result: RORgamma inh, Gal4-VP16 FLuc)
O=C(Cc1cccc(NC(=O)C2CCCN(C(=O)CCc3ccccc3)C2)c1)Nc1cccc(C(=O)N2CCCCC2)c1 (stereo not given)	DT40 TDP1 CPT 16µM, DT40 TDP1 no CPT 21µM (no result: TDP1 inh, RORgamma inh, Gal4-VP16 FLuc)
O=C(Nc1ccc(F)cc1)C(c1ccccc1)N1CCN(CC(=O)N2CCCC2)CC1 (stereo not given)	none (no result: RORgamma inh, Gal4-VP16 FLuc)
CCOCCCNC1=C(Cl)C(=O)c2ccccc2C1=O	DT40 TDP1 CPT 5.8µM, DT40 TDP1 no CPT 6.5µM, Gal4-VP16 FLuc inconclusive
CCc1ccc(CN(C)Cc2nc(COc3ccccc3)no2)nc1	RORgamma inh 13µM
C[C@H]1CN([C@@H](C)CO)C(=O)CCCn2nncc2CO[C@@H]1CN(C)Cc1ccccc1	none (no result: TDP1 inh, RORgamma inh, Gal4-VP16 FLuc)
Cc1ccc(-c2nc3ccccn3c2Nc2ccccc2)o1	DT40 TDP1 no CPT inconclusive, Gal4-VP16 FLuc inconclusive
O=C(COc1ccc(Cl)cc1)NC1CC1	none
CCc1ccc(C(=O)CN2C(=O)NC3(CCCCCC3)C2=O)cc1	DT40 TDP1 CPT inconclusive, DT40 TDP1 no CPT 23µM (no result: RORgamma inh, Gal4-VP16 FLuc)
Cc1cccc(N=C2NC(=O)/C(=C/c3cccn3C)S2)c1	DT40 TDP1 CPT inconclusive, DT40 TDP1 no CPT 18µM, RORgamma inh inconclusive, Gal4-VP16 FLuc inconclusive
CCOC(=O)Cc1csc(NC(=O)c2ccco2)n1	none
CC(Nc1ccccc1)c1ccncc1 (stereo not given)	none
CC1(C(=O)NS(C)(=O)=O)CCN1C(=O)CC(c1ccccc1)c1ccccc1 (stereo not given)	none (no result: TDP1 inh, RORgamma inh, Gal4-VP16 FLuc)
Cc1ccc(CN2CCCn3nc(C(=O)NCc4cc(C)ccc4C)cc3C2=O)cc1	DT40 TDP1 CPT 15µM, DT40 TDP1 no CPT 16µM (no result: RORgamma inh, Gal4-VP16 FLuc)
CC(Oc1ccc(C(C)(C)C)cc1)c1ccnc2nc(/N=C/N(C)C)nn12 (stereo not given)	DT40 TDP1 CPT 16µM, DT40 TDP1 no CPT inconclusive
